Test results taken from PubChem BioAssay.
Calls of active or inactive are those of the source. The rule behind the calls is not given here.

target: Protein kinase 7 (PK7), Plasmodium falciparum 3D7 (PF3D7_0213400) (UniProt Q7YTF7); experiment: inhibition of Plasmodium PK7 catalytic activity – biochemical, TCAMS antimalarial set, Kinase-Glo luminescence (AID 1159587); conditions: recombinant PfPK7, Kinase-Glo ATP depletion luminescence
Sequence (Q7YTF7 1-343): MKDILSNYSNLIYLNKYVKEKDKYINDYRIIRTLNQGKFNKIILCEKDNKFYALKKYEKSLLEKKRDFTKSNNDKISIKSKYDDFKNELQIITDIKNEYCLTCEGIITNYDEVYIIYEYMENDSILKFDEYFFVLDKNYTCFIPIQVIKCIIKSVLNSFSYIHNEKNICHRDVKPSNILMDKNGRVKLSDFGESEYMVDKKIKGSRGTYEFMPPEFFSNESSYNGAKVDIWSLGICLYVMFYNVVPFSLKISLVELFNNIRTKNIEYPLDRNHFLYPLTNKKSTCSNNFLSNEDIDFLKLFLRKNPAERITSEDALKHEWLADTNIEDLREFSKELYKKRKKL

outcome, inactive:
Cc1cc(N(C)CCN(C)C)nc(Nc2ccc(Cl)cc2)n1
c1ccc(CN2CCC(Nc3ccc(-c4cn[nH]c4-c4ccccn4)nc3)CC2)cc1
O=C(Nc1ccc2c(c1)CCN2C1CCN(Cc2ccc(O)cc2)C1)c1ccco1 (centres undefined)
Cc1ccc(NC(=O)c2ccc(CN3CCCN(CC4CCCCC4)CC3)cc2)cc1
COc1ccc2ccccc2c1CCCCN1CCN(CC(c2ccc(F)cc2)N2CCC(N3CCCC3)CC2)CC1 (centres undefined)
O=C(NCCN1CCC(NC(=O)c2ccc(-c3ccccn3)s2)CC1)c1ccc(Cl)c(Cl)c1
Cc1cc(NN=Cc2ccc(F)cc2)c2ccc(F)cc2n1
C=C[C@H]1CN(CCCCCCC)CC[C@H]1CCNc1ccnc2ccc(OC)cc12
CCC(O)c1ccc(Br)cc1NC(=O)c1cccc(Cl)c1 (centres undefined)
FC(F)(F)c1ccc2nc(-c3cccc(-c4ccc(CNCCc5ccncc5)cc4)c3)[nH]c2c1
CC(C)C[C@@H](/C=N/N1CC(=O)NC1=O)NC(=O)[C@H](CC(C)C)NC(=O)c1ccc(OCCN2CCOCC2)cc1
Cc1cccc2[nH]c(-c3cccc(-c4ccc(CNCc5cnn(-c6ccccc6)n5)cc4)c3)nc12
CCNC(=O)N[C@@H]1CN[C@@H](C#Cc2cc3c(Nc4ccc(OCc5cccc(F)c5)c(Cl)c4)ncnc3s2)C1
CN1CCN(CCCN(Cc2ccc(-c3ccc(CNC4CCCC4)cc3)cc2)C(=O)CCC2CCCC2)CC1
CCOC(=O)c1c[nH]c2c(sc3cc(OC)ccc32)c1=O
CS(=O)(=O)c1ccc(-c2cncc(Cl)n2)cc1
Cc1cccc2[nH]c(-c3cccc(-c4ccc(NC(=O)C(C)(C)c5ccccn5)cc4)c3)nc12
CN1CCc2ccc(NC(=O)Nc3ccc(Cl)c(Cl)c3)cc2C1
CCCCCCCCn1c2c(c(=N)c3c1CCC3)CCC2
Cc1cc(N2CCCN(C)CC2)nc(Nc2ccc(Cl)cc2)n1
N#CCSc1nnc(-c2ccccc2)c2ccccc12
CC(=O)N1CCC(C(=O)Nc2ccc(-c3cccc(-c4nc5ccc(C(F)(F)F)cc5[nH]4)c3)cc2)CC1
Cc1cc(N[C@@H](CC(C)C)C(=O)NCCOc2ccccc2)nc(NCCOc2ccccc2)n1
O=C(Nc1cccc(CN2CCCN(Cc3ncc[nH]3)CC2)c1)c1ccc(Cl)c(Cl)c1
O=C(NC1CCCCC1)c1csc(C2CCCN(C(=O)c3ccc(O)c(-c4cccc(C(F)(F)F)c4)c3)C2)n1 (centres undefined)
CC(=O)c1ccc(O)c(CC(O)CO)c1 (centres undefined)
O=C(/C=C/c1cc(C(F)(F)F)ccc1F)NCCCCCN1CCC(c2c[nH]c3ccccc23)CC1
Cc1nc2c(-n3cc(Cn4ccnc4)c4ccccc43)ncnc2n1-c1ccc(Cl)cc1Cl
Cc1cc(NC(=O)c2ccco2)ccc1OC1CCN(Cc2ccc(F)cc2)CC1
Cc1cc(CN2CCCC(OC(c3ccc(F)cc3)c3ccc(F)cc3)C2)ccc1O (centres undefined)
NC(N)=NN=CC(=O)Nc1cc([N+](=O)[O-])cc([N+](=O)[O-])c1
COc1cc(Nc2nccc(N3CCC(NS(=O)(=O)c4ccc(NC(C)=O)cc4)CC3)n2)cc(OC)c1OC
O=C(c1cccs1)N1N=C(c2cccs2)CC1c1cccc([N+](=O)[O-])c1 (centres undefined)
Oc1ccc(Cl)c2c1C(c1ccccc1)=NCC2
Cc1nc(C)c(CC(=O)Nc2cccc(-c3cccc(-c4nc5ccc(C(F)(F)F)cc5[nH]4)c3)c2)s1
CN(C)CCOc1cc(NC(=O)Nc2cccc3c(-c4ccncc4)cccc23)ccc1I
Cc1ccc(CN=C(N)NC(=O)c2nc(Cl)c(NCc3ccc(Cl)cc3)nc2N)c(C)c1
O=C(Nc1ccc(OC2CCN(Cc3ccccc3)CC2)c(Cl)c1)c1cccs1
COc1ccc(-c2cncc(-c3ccc(OC)c(OC)c3)n2)cc1OC
